Source: PubChem BioAssay
An excerpt weighted towards active compounds, which were near 5.7% of everything screened.
KB-V1 cytotox – kills drug-selected multidrug resistant KB-V1 cells; KB-V1 MDR cells viability, CellTiter-Glo, 72 h; Potency, µM (doses to about 46.1 µM), most hits filed as cytotoxic; hit rate 3.4% among 400,000; AID 1347076; note: nearly all actives have a fitted effect of over 60% in size
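KB-V1, DMEM (no phenol red) + 10% FBS; cpd pin-transferred, titration series; 72 h, 37 degrees C; CellTiter-Glo, luminescence. Data normalized, curve-fit.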
HT1080-NT tox – kills 2HG-producing HT-1080-NT fibrosarcoma cells; AID 686970; Potency, µM (top dose mostly 46.1 µM), hits mostly cytotoxic; hit rate 1.6% among 360,000; HT-1080-NT fibrosarcoma viability, CellTiter-Glo ATP luminescence, 48 h;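 note: NT is the 2HG producing partner of a matched IDH1 knockdown line; nearly all actives have a fitted effect of over 55% in size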
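Viability of the 2HG-overproducing fibrosarcoma line after 48 hours of compound exposure at 37 degrees C was determined by luminescence with CellTiter-Glo, and concentration-effect curves were then fitted and categorized.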
KB-3-1 cytotox – kills parental KB-3-1 adenocarcinoma cells. KB-3-1 viability, CellTiter-Glo ATP luminescence, 72 h. Potency, µM (doses to about 46.1 µM), most hits filed as cytotoxic. hit rate 1.4% among 400,000. AID 1347075; note: nearly all actives have a fitted effect of over 60% in size
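KB-3-1 cells, DMEM (no phenol red) + 10% FBS; compound by pin transfer, 72 h, 37 °C. Readout: CellTiter-Glo luminescence after 10 min. Data normalized, curve-fitted.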
HT1080 IDH1KD tx – toxicity to HT-1080 IDH1 knockdown cells (counter line); HT-1080 IDH1 knockdown viability, ATP luminescence, 48 h; Potency, µM (top dose mostly 46.1 µM), hits mostly cytotoxic; hit rate 2% among 360,000
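Viability of IDH1-knockdown HT-1080 fibrosarcoma cells was assessed by CellTiter-Glo after 48 h at 37 °C with titrated compound; concentration-effect curves were classified by fit quality and response size.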
A number is an active result; i = inactive; ? = inconclusive; nt = no result given. Calls come from the whole dose curve; as a rule, active = well fitted curve in the direction sought with a large enough effect; inconclusive = small, poorly fitted or top-dose-only effect, or another doubt; inactive = no such curve, though single readings can be large; an effect the other way counts as inactive or inconclusive.

SMILES	KB-V1 cytotox	HT1080-NT tox	KB-3-1 cytotox	HT1080 IDH1KD tx
CCn1cc2nc(SCc3cc(C)ccc3C)n(CCc3ccccc3)c(=O)c2n1	i	nt	i	nt
CCOc1ccccc1C(=O)NC1CCN(Cc2nnnn2C2CCCC2)CC1	9.2µM	i	i	i
CC(=O)Nc1ccc(NS(=O)(=O)c2ccc3[nH]c4c(c3c2)CCCCC4)cc1	i	nt	i	nt
NS(=O)(=O)c1ccc(CCNC(=O)c2cccc(S(=O)(=O)N3CCc4ccccc43)c2)cc1	i	i	i	i
Cc1ccc(C(C)C)c(OCCNCc2ccccc2)c1	i	i	i	i
CCN(CC(=O)Nc1ccc2c(c1)OCCO2)S(=O)(=O)c1cccs1	i	i	i	i
O=C(COc1ccc(Cl)cc1Cl)NCC1(N2CCOCC2)CCCCC1	?	i	?	i
CCCn1c(NC(=O)c2ccccc2Br)nc2ccccc21	9.2µM	i	?	?
CC1=CC(C)(C)N2C(=O)C3(NCCc4c3[nH]c3ccccc43)c3cc(C)cc1c32 (stereo unspecified)	?	?	?	15µM
Cn1c(=O)n(-c2ccc(C(C)(C)C#N)cc2)c2c3cc(-c4cnc5ccccc5c4)ccc3ncc21	i	nt	?	nt
Cc1csc(/C(=N\O)c2csc(C)n2)n1	i	?	i	16µM
Cc1nn2cc(-c3cccc(Cl)c3)cnc2c1Cl	5.8µM	i	13µM	?
Cc1cc(C)n(-c2nc3sc4c(c3c3nnc(SC(C)C)n23)CC(C)(C)OC4)n1	i	i	i	i
CCOC(=O)c1sc(N)c(C(=O)Nc2ccccc2OC)c1C	10µM	?	?	7.3µM
Cc1ccc(SCCN2CCC(NC(=O)OCc3ccccc3)CCC2=O)cc1 (stereo unspecified)	?	i	i	i
COc1ccc(S(=O)(=O)N2CCCCCC2)cc1C(=O)NCCOc1ccc(C)cc1	9.2µM	i	i	i
CCS(=O)(=O)N1Cc2ccccc2CC1C(=O)Nc1nc2ccccc2s1 (stereo unspecified)	16µM	i	i	i
CCN(CC)S(=O)(=O)c1ccc2c(c1)nc(CCC(=O)Nc1ccc3c(c1)OCO3)n2CC	15µM	i	i	i
Cn1c(CCN2CCN(c3ccccc3)CC2)nc2cc(NC(=O)c3ccco3)ccc21	i	i	i	i
Cc1cc(=O)n2[nH]c(-c3ccccc3)cc2n1	i	i	i	i
O=C(CCN1CCN(c2ccccc2)CC1)N/N=C/c1ccccc1O	?	?	i	21µM
Cn1c(=O)c([N+](=O)[O-])c(-n2ccnc2)c2ccccc21	i	16µM	?	26µM
Cc1ccc(C2=NN=C(NC(=O)CSc3nnc4c5ccccc5n(C)c4n3)SC2)cc1	?	?	?	29.1µM
Cc1ccc(Cn2c(SCc3ccc(C(=O)NC4CCCC4)cc3)nc3ccncc32)cc1	i	nt	23.1µM	nt
Cc1cc(C)c(S(=O)(=O)Nc2ccc3oc4c(c3c2)C(=O)CC(C)(C)C4)cc1C	i	nt	i	nt
SMILES	KB-V1 cytotox	HT1080-NT tox	KB-3-1 cytotox	HT1080 IDH1KD tx
COc1cc(S(=O)(=O)Nc2ccccc2C)ccc1Cl	i	i	i	i
COc1ccccc1CNC(=O)Cc1ccc(Br)cc1	23.1µM	i	i	i
O=C(NC1CCCCCC1)c1cccnc1Sc1ccccc1	23µM	i	i	i
CCOC(=O)c1cc2ccccc2n1C1CCN(CCc2ccccc2)CC1	i	?	?	?
Cc1ccc2c(c1)C(=O)N1[C@H]3c4cc(C)ccc4OC[C@@H]3[C@H](c3ccccc3)[C@]1(C)C(=O)N2	?	?	?	7.3µM
CCCn1ccc2c(OCC(=O)Nc3ccccc3C(=O)OCC)cccc2c1=O	i	nt	i	nt
CCSc1nnc(NC(=O)C(NC(=O)c2ccc(Cl)cc2)C(C)C)s1 (stereo unspecified)	12µM	i	i	i
COc1ccc2c(c1)C(CC(C)=O)N(c1ccc(-c3cnc(OC)nc3)cc1)C(c1ccsc1)=C2 (stereo unspecified)	i	i	i	i
CCC(C)NC(=O)c1nc2c(nnn2Cc2ccccc2Cl)c(=O)[nH]1 (stereo unspecified)	i	i	i	i
CCOc1ccccc1C1CC(=O)Nc2cc3c(cc21)OCCO3 (stereo unspecified)	?	?	0.46µM	4.1µM
CCOC(=O)/C(=N\Nc1ccccc1[N+](=O)[O-])c1csc(N)n1	i	i	i	i
